Here are results for 17 compounds from PubChem BioAssay (EPA / NIEHS).

Structures are written as SMILES. The source made the active and inactive calls. Rule for the calls: active = hit-call score of the fitted dose curve at least 0.9, where 1 is the maximum; inactive = score below 0.9.

Read-out in the assay: Transforming growth factor beta 1 (TGFb1), TGFB1 (gene 7040)
As to the kind of experiment: BSK_KF3CT_TGFb1: BioMAP Diversity Plus: KF3CT Assay for Transforming growth factor beta 1 (TGFb1) Biomarker Activity (AID 2283072). Conditions: primary human keratinocytes with fibroblasts; actives raise or lower the signal. How it is done:
BSK_KF3CT is a cell-based, multiplexed-readout assay that uses keratinocytes and foreskin fibroblasts, a human skin primary cell co-culture, with measurements taken at 24 hours after chemical dosing in a 96-well plate.BSK_KF3CT_TGFb1 is an assay component measured in the BSK_KF3CT assay. It measures TGF-b1 antibody related to regulation of gene expression using ELISA technology.Data from the assay component BSK_KF3CT_TGFb1 was analyzed into 1 assay endpoint. This assay endpoint, BSK_KF3CT_TGFb1, was analyzed with bidirectional fitting relative to DMSO as the negative control and baseline of activity. Using a type of binding reporter, gain or loss-of-signal activity can be used to understand changes in the signaling as they relate to the gene TGFB1. Furthermore, this assay endpoint can be referred to as a primary readout, because this assay has produced multiple assay endpoints where this one serves a signaling function. To generalize the intended target to other relatable targets, this assay endpoint is annotated to the growth factor intended target family, where the subfamily is transforming growth factor beta.
The levels of cell surface (or secreted, indicated by the prefix "s") biomarker endpoints were measured by ELISA. Overt cytotoxicity to cells in confluent adherent cultures (all systems other than the BT system) was assessed by measuring total protein levels using sulforhodamine B (SRB) staining in parallel cultures at the time of biomarker measurements, indicated as SRB endpoints. For proliferation assays for adherent cell types, individual cell types are cultured at sub-confluence and relative cell numbers quantified by SRB staining at time points optimized for each system (48 h: 3C and CASM3C systems; 72 h: BT and HDF3CGF systems; 96 h: SAg system). SRB was performed by staining cells with 0.1% SRB after fixation with 10% TCA and reading wells at 560 nm.Viability and proliferation of PBMC (T cells) was quantified by Alamar Blue reduction for the SAg and BT systems. For PBMC viability (referred to as PBMC Cytotoxicity within the assay endpoint names), cells were plated (75,000/well in a 96-well plate) and then chemical samples added for 1 h before addition of activators, SEB and TSST-1 (20 ng/mL final concentration each). Cells were incubated for 90 h. Then, Alamar Blue (20 uL/well) (Invitrogen, Cat DAL1100) was added for 6 h, and the plates were read with a fluorescence microplate reader at 546/580 nm (excitation/emission). For PBMC proliferation, cells were plated and activated as above but incubated for only 16 h prior to addition of Alamar Blue. Plates were read after 6 h.
For the compound `CCCCCCCCCCCCCCCC[N+](C)(C)Cc1ccccc1`, the AC50 is 1.02 µM (active).
The same measure, in the same setting: the same measure for `C#C[C@]1(O)CC[C@H]2[C@@H]3CCc4cc(OC)ccc4[C@H]3CC[C@@]21C`: 2.14 µM (active).
Consider `CC(=O)Nc1ccc(N=Nc2cc(C)ccc2O)cc1`, for which the result was inactive.
On the same count and under the same terms, the same measure for `CS(C)(=O)=O`: “inactive”.
Regarding `O[Si](c1ccccc1)(c1ccccc1)c1ccccc1`, the AC50 was 20 µM (active).
`CCCCNc1ccccc1`: the outcome was inactive.
`Oc1ccc(Nc2ccccc2)cc1`: the AC50 is 20 µM (active).
In the case of `CCc1c(Br)c(Br)c(Br)c(Br)c1Br`, the result was inactive.
Same read-out and setting: the same measure for `Nc1ccc([N+](=O)[O-])cc1O`: “inactive”; for `C=CC/C=C/C/C=C/C/C=C/C`: “inactive”; for `CC(CCl)OP(=O)(OC(C)CCl)OC(C)CCl` (configuration not stated): “inactive”.
In the case of `CO[Si](OC)(c1ccccc1)c1ccccc1`, the AC50 is 30.1 µM (active).
For `CCCCOCCOCCOC(=O)CCCCC(=O)OCCOCCOCCCC`, the outcome was inactive.
Same read-out and setting: the result for `CCCCCCCOC(=O)c1ccccc1C(=O)OCCCCCCC` reads “inactive”; that for `CCCCCCC(C)OC(=O)CCCCC(=O)OC(C)CCCCCC` (configuration not stated), “inactive”.
`CCc1ccc(C(c2ccc(CC)cc2)C(Cl)Cl)cc1`: the AC50 is 20 µM (active).
Turning to `CCN(CC)c1ccc2c(C)cc(=O)oc2c1`, the outcome was inactive.

Broadly, the AC50 is the concentration at which the activity in the assay is half-maximal.
